From PubChem BioAssay AID1159580 (chemical genetic matrix, 2015)
Where “and” joins values, the source holds several entries; their conditions need not be identical. Equal values may be shown once. About 2,000 (36%) of roughly 5,500 compounds were called active. About 18% were inconclusive and are not listed. Rule as the data show it: active = normalized growth mostly below about 0.91 (no sharp cut-off); inconclusive = no clear call, values can overlap the other calls; inactive = mostly above about 0.92. The list shows a part of the results.

Test: chemical genetic growth profiling, strain panel (AID 1159580);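 also: tested at 20 µM; growth read once vehicle control cultures reached saturation at 30 °C; 1 = growth at the plate median or of vehicle wells; lower values mean less growth of the strain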
Conditions: S. cerevisiae deletion strains, growth OD

Measured: normalized growth

CN(C)CCOC(C)(c1ccccc1)c1ccccn1 (centres undefined)
inactive: locus YAL021C, strain ccr4, active compounds read low 1.03 | locus YAL026C, strain drs2, active compounds read low 1 | locus YAL030W, strain snc1, active compounds read low 0.993 | locus YAL040C, strain CLN3, active compounds read low 0.998 | locus YBL061C, strain skt5, active compounds read low 1 | locus YBR009C, strain hhf1, active compounds read low 1 | locus YBR021W, strain FUR4, active compounds read low 1.01 | locus YBR023C, strain chs3, active compounds read low 1.01 | locus YBR171W, strain sec66, active compounds read low 1 | locus YBR229C, strain ROT2, active compounds read low 1.01 | locus YBR231C, strain swc5, active compounds read low 1 | locus YBR279W, strain paf1, active compounds read low 1.01 | locus YCL011C, strain gbp2, active compounds read low 1 | locus YCL016C, strain dcc1, active compounds read low 1.01 | locus YCL029C, strain bik1, active compounds read low 0.958 | locus YCL061C, strain MRC1 (second series), active compounds read low 1.01 | locus YCL061C, strain MRC1, active compounds read low 1.01 | locus YCL069W, strain vba3, active compounds read low 1.02 | locus YCR088W, strain abp1, active compounds read low 1.02 | locus YDL005C, strain med2, active compounds read low 1.01 | locus YDL035C, strain GPR1, active compounds read low 1.02 | locus YDL040C, strain nat1, active compounds read low 1.01 | locus YDL074C, strain BRE1, active compounds read low 0.977 | locus YDL101C, strain DUN1, active compounds read low 0.989 | locus YDL185W, strain tfp1, active compounds read low 0.953 | locus YDL192W, strain arf1, active compounds read low 0.99 | locus YDR001C, strain nth1, active compounds read low 1.01 | locus YDR069C, strain doa4, active compounds read low 0.975 | locus YDR101C, strain arx1, active compounds read low 0.993 | locus YDR137W, strain rgp1, active compounds read low 0.991 | locus YDR150W, strain NUM1, active compounds read low 1 | locus YDR159W, strain sac3, active compounds read low 0.928 | locus YDR162C, strain NBP2, active compounds read low 0.998 | locus YDR195W, strain ref2 0.995 | locus YDR297W, strain sur2, active compounds read low 0.973 | locus YDR318W, strain mcm21, active compounds read low 0.981 | locus YDR334W, strain swr1, active compounds read low 1.01 | locus YDR335W, strain msn5, active compounds read low 0.985 | locus YDR363W, strain ESC2, active compounds read low 0.994 | locus YDR388W, active compounds read low 0.989 | locus YDR392W, strain spt3, active compounds read low 0.974 | locus YDR502C, strain sam2, active compounds read low 0.998 | locus YEL003W, strain gim4, active compounds read low 1.01 | locus YEL037C, strain rad23, active compounds read low 1.01 | locus YEL061C, strain CIN8 (second series), active compounds read low 1.01 | locus YEL061C, strain CIN8, active compounds read low 0.991 | locus YER002W, strain NOP16, active compounds read low 1 | locus YER015W, strain faa2, active compounds read low 1.01 | locus YER016W, strain bim1, active compounds read low 1.01 | locus YER110C, active compounds read low 0.961 | locus YER111C, strain swi4, active compounds read low 1.02 | locus YER155C, strain BEM2 (second series), active compounds read low 0.99 | locus YER155C, strain BEM2, active compounds read low 0.994 | locus YER167W, strain BCK2, active compounds read low 0.986 | locus YFR010W, strain ubp6, active compounds read low 1.02 | locus YGL078C, strain dbp3, active compounds read low 0.981 | locus YGL086W, strain mad1, active compounds read low 1.01 | locus YGL167C, strain pmr1, active compounds read low 1 | locus YGL173C, strain kem1, active compounds read low 1.03 | locus YGL227W, strain vid30, active compounds read low 0.997 | locus YGL240W, strain doc1, active compounds read low 1 | locus YGL248W, strain PDE1, active compounds read low 0.979 | locus YGL253W, strain hxk2, active compounds read low 1.01 | locus YGR135W, strain pre9, active compounds read low 0.951 | locus YGR229C, strain SMI1, active compounds read low 0.995 | locus YGR252W, strain gcn5, active compounds read low 0.994 | locus YHR013C, strain ard1, active compounds read low 0.986 | locus YHR027C, strain rpn1, active compounds read low 1.01 | locus YHR030C, strain SLT2, active compounds read low 1 and 1.04 | locus YHR079C, strain IRE1 (second series), active compounds read low 0.974 | locus YHR079C, strain IRE1, active compounds read low 1.03 | locus YHR094C, strain hxt1, active compounds read low 0.985 | locus YHR129C, strain ARP1, active compounds read low 1 | locus YHR142W, strain chs7, active compounds read low 1.03 | locus YHR200W, strain rpn10, active compounds read low 0.983 | locus YIL066C, strain RNR3, active compounds read low 0.995 | locus YIL073C, strain SPO22, active compounds read low 0.924 | locus YIL125W, strain kgd1, active compounds read low 0.992 | locus YIR030C, strain dcg1, active compounds read low 0.96 | locus YJL092W, strain hpr5, active compounds read low 1.02 | locus YJL095W, strain BCK1 (second series), active compounds read low 0.983 | locus YJL095W, strain BCK1, active compounds read low 0.955 and 1.03 | locus YJL115W, strain asf1, active compounds read low 1.01 | locus YJL129C, strain trk1, active compounds read low 1.03 | locus YJL134W, strain LCB3, active compounds read low 1 | locus YJL154C, strain vps35, active compounds read low 1.01 | locus YJL164C, strain tpk1, active compounds read low 1.01 | locus YJL166W, strain qcr8, active compounds read low 1 | locus YJL168C, strain set2, active compounds read low 0.991 | locus YJL187C, strain SWE1 (second series), active compounds read low 0.977 | locus YJL187C, strain SWE1, active compounds read low 0.999 | locus YJR043C, strain POL32, active compounds read low 1.04 | locus YJR066W, strain TOR1, active compounds read low 0.941 | locus YJR075W, strain HOC1, active compounds read low 0.974 | locus YKL009W, strain mrt4, active compounds read low 0.954 | locus YKL068W, active compounds read low 0.983 | locus YKL085W, strain MDH1 (second series), active compounds read low 0.971 | locus YKL085W, strain MDH1, active compounds read low 0.971 | locus YKL160W, strain elf1, active compounds read low 0.988 | locus YKR001C, strain vps1, active compounds read low 0.976 | locus YKR026C, strain gcn3, active compounds read low 1 | locus YKR091W, strain srl3, active compounds read low 1.01 | locus YLL001W, strain dnm1, active compounds read low 1.02 | locus YLL026W, active compounds read low 1 | locus YLL041C, strain sdh2, active compounds read low 0.963 | locus YLR027C, strain aat2, active compounds read low 0.997 | locus YLR039C, strain RIC1, active compounds read low 0.989 | locus YLR058C, strain SHM2, active compounds read low 0.993 | locus YLR102C, strain apc9, active compounds read low 0.976 | locus YLR113W, strain HOG1, active compounds read low 1.07 | locus YLR221C, strain rsa3, active compounds read low 1.01 | locus YLR258W, strain gsy2, active compounds read low 0.985 | locus YLR262C, strain YPT6 (second series), active compounds read low 1.05 | locus YLR262C, strain YPT6, active compounds read low 0.939 | locus YLR268W, strain sec22, active compounds read low 0.983 | locus YLR320W, strain mms22, active compounds read low 0.984 | locus YLR330W, strain CHS5, active compounds read low 0.995 | locus YLR342W, strain FKS1 (second series), active compounds read low 1.07 | locus YLR342W, strain FKS1, active compounds read low 1.02 | locus YLR357W, strain rsc2, active compounds read low 1.02 | locus YLR370C, strain arc18, active compounds read low 0.967 | locus YLR371W, strain rom2, active compounds read low 0.97 | locus YLR384C, strain iki3, active compounds read low 0.996 | locus YLR418C, strain cdc73, active compounds read low 0.98 | locus YML016C, strain PPZ1, active compounds read low 1 | locus YML032C, strain rad52, active compounds read low 0.997 | locus YML120C, strain ndi1, active compounds read low 0.995 | locus YML124C, strain tub3, active compounds read low 0.985 | locus YMR058W, strain fet3, active compounds read low 1.03 | locus YMR078C, strain ctf18, active compounds read low 0.963 | locus YMR125W, strain sto1, active compounds read low 1 | locus YMR129W, active compounds read low 0.982 | locus YMR205C, strain PFK2, active compounds read low 0.992 | locus YMR223W, strain ubp8, active compounds read low 0.966 | locus YMR231W, strain pep5, active compounds read low 1.01 | locus YMR263W, strain SAP30, active compounds read low 0.991 | locus YMR307W, strain GAS1, active compounds read low 1.04 and 0.992 | locus YNL067W, strain RPL9B, active compounds read low 0.967 | locus YNL071W, strain lat1, active compounds read low 1.01 | locus YNL175C, strain NOP13, active compounds read low 0.992 | locus YNL183C, strain NPR1, active compounds read low 1 | locus YNL197C, strain WHI3, active compounds read low 0.982 | locus YNL209W, strain ssb2, active compounds read low 1.02 | locus YNL224C, strain SQS1, active compounds read low 1 | locus YNL233W, strain BNI4, active compounds read low 0.986 | locus YNL248C, strain rpa49, active compounds read low 1.04 | locus YNL250W, strain rad50, active compounds read low 0.984 | locus YNL271C, strain bni1, active compounds read low 0.987 | locus YNL298W, strain CLA4, active compounds read low 0.989 | locus YNL307C, strain MCK1, active compounds read low 0.983 | locus YNL322C, strain KRE1 (second series), active compounds read low 1.01 | locus YNL322C, strain KRE1, active compounds read low 0.994 | locus YNR049C, strain mso1, active compounds read low 0.962 | locus YNR052C, strain pop2, active compounds read low 0.977 | locus YOL012C, strain htz1 0.665 | locus YOL147C, strain pex11, active compounds read low 0.984 | locus YOR001W, strain rrp6, active compounds read low 1.03 | locus YOR061W, strain CKA2, active compounds read low 0.996 | locus YOR069W, strain VPS5, active compounds read low 0.999 | locus YOR070C, strain gyp1, active compounds read low 1 | locus YOR080W, strain dia2, active compounds read low 1.01 | locus YOR083W, strain WHI5 (second series), active compounds read low 0.984 | locus YOR083W, strain WHI5, active compounds read low 0.973 | locus YOR106W, strain vam3, active compounds read low 1.02 | locus YOR136W, strain idh2, active compounds read low 0.983 | locus YOR144C, strain elg1, active compounds read low 0.993 | locus YOR184W, strain ser1, active compounds read low 0.959 | locus YOR231W, strain MKK1, active compounds read low 1.07 | locus YOR265W, strain rbl2, active compounds read low 0.999 | locus YOR270C, strain vph1, active compounds read low 1.07 | locus YOR290C, strain snf2, active compounds read low 1.01 | locus YOR316C, strain cot1, active compounds read low 0.975 | locus YPL051W, strain arl3, active compounds read low 1 | locus YPL055C, strain LGE1, active compounds read low 0.992 and 1.03 | locus YPL078C, strain atp4, active compounds read low 1 | locus YPL106C, strain sse1, active compounds read low 0.98 | locus YPL240C, strain hsp82, active compounds read low 0.977 | locus YPL241C, strain CIN2, active compounds read low 0.999 | locus YPL256C, strain CLN2, active compounds read low 1.03 | locus YPR119W, strain clb2, active compounds read low 0.98 | locus YPR141C, strain kar3, active compounds read low 0.971 | locus YPR163C, strain tif3, active compounds read low 0.977 | locus YPR167C, strain met16, active compounds read low 0.98 | strain wtn01, active compounds read low 0.996
